Compound activity deposited in PubChem by several laboratories.
PG9 binder = binds the HIV-1 gp120 antibody PG9; TR-FRET gp120-PG9 antibody binding; inhibition, % at 6.7 µM; actives 0.43% (n = 360,000); AID 624416; in the data active = inhibition above about 8.5%
aDG glyco up = increases alpha dystroglycan glycosylation; actives 0.22% (n = 360,000); AID 624168; activation, % at 10 µM; Pro5-aDG cells, alpha-DG glycosylation AlphaScreen (IIH6); 0% Pro5, 100% B10-LARGE cell signal;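 active = activation of at least 8% versus controls, or a plate z-score of at least 8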;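 also: Pro5 are CHO cells carrying HIG-tagged alpha-DG that lacks glycosylation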
ZTA counter = blocks Epstein-Barr virus ZTA, an EBNA-1 counter-screen. ZTA-DNA binding, fluorescence polarization. inhibition, % at 11 µM. P03206. actives 0.15% (n = 320,000); in the data active = inhibition above about 33%
NCF1 inh = inhibitors of human p47phox binding; p47phox/p22phox peptide binding, fluorescence polarization, 2 h; actives 0.53% (n = 220,000); P14598; inhibition, % at 24.7 µM; AID 1274;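 active = inhibition above about 30%, limit read from the data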
EBNA-1 inh = blocks EBNA-1 binding to DNA; EBNA-1 DNA binding, fluorescence polarization; inhibition, % at 14.8 µM; actives 0.34% (n = 300,000); AID 1950; in the data active = inhibition above about 28%
NR1D1 modulator = Rev-erb alpha (human) modulation | activity, % at 10 µM | actives 0.79% (n = 370,000) | Rev-erbα–FITC-DNA binding, fluorescence polarization, 90 min | AID 1259318;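 active = activity above about 14%, limit read from the data; passing the limit was not always enough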
Target sequence (P20393 whole entry, looked up): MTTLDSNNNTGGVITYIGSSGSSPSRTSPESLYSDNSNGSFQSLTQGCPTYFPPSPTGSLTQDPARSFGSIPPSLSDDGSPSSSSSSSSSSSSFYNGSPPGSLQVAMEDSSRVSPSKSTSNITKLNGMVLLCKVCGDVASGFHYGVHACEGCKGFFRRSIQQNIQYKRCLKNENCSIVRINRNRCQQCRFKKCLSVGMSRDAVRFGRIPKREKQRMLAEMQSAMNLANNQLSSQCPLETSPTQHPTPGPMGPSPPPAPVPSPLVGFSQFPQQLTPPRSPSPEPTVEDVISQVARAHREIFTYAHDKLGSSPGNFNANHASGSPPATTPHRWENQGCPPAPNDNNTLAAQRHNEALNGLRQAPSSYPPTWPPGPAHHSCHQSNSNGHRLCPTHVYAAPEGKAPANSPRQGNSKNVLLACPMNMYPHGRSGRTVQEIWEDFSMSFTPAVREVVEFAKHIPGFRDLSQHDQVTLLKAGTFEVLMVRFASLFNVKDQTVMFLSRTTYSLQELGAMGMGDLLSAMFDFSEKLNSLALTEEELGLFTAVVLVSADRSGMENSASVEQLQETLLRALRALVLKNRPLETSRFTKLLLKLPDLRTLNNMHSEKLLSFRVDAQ
aDG glyco conf = confirmation of alpha dystroglycan glycosylation activators. actives 17% (n = 600). shares compounds with aDG glyco up. activation, % at 10 µM (by protocol). Pro5-aDG cells, alpha-DG glycosylation, IIH6 AlphaLISA; scaled to LARGE-overexpressing B10 cells as 100%;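 active = activation of at least 7% in one or more replicates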;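 also: cells exposed to compound for two days before detection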
Large screens that a line does not name were inactive (follow-up assays come after a bar, where shown). Only some compounds are listed: those with a hit (about 1.9% of all), similar ones and a draw of the others.

O=C(COC(=O)c1ccc(O)cc1O)N=c1sccn1Cc1ccccc1Cl	none (no result: NCF1 inh)
O=C(Nc1cccc(Cl)c1)Nc1sccc1-c1nc2ccccc2s1	aDG glyco up 4.4 | aDG glyco conf inactive
S=C(NCCC1=CCCCC1)Nc1ccc(Cl)cc1	aDG glyco up 5.9 | aDG glyco conf inactive
Nc1ccc(C(=O)NNC(=O)C2COc3ccccc3O2)cc1[N+](=O)[O-] (stereo not given)	none (no result: NCF1 inh)
Cc1cc(OC(C)CCN2CCC(C(O)(c3ccccc3)c3ccccc3)CC2)ccc1Br (stereo not given)	none (no result: PG9 binder, aDG glyco up, ZTA counter, NCF1 inh, EBNA-1 inh)
Cc1cc(/C=N/n2cnnc2)c(C)n1-c1ccc(OCc2ccc(Cl)cc2)cc1	none
CCOc1ccc2nc(NC(=O)CSC3=NCCS3)sc2c1	aDG glyco up 3.4 | aDG glyco conf inactive
O=C(NC1CCCCN(Cc2ccc(OC(F)(F)F)cc2)C1=O)c1cccc(F)c1 (stereo not given)	none (no result: PG9 binder, aDG glyco up, ZTA counter, NCF1 inh, EBNA-1 inh)
CCCN1C=CC(=C/C=C(\C#N)C(=O)OCC)C=C1	none (no result: PG9 binder, aDG glyco up, NR1D1 modulator)
CCOC(=O)CN(C(=O)CSc1nnc(CNc2ccc(F)cc2)n1CC)c1ccc(F)cc1	aDG glyco up 5.2 | aDG glyco conf inactive
CNc1nc(-c2c(C)n(C)c3ccc(OC)cc23)cs1	aDG glyco up 3.0 (no result: NCF1 inh) | aDG glyco conf inactive
COC(=O)C1=NN(C(C)(C)CC(C)=O)C2C(=O)N(C3CCCCC3)C(=O)C12 (stereo not given)	aDG glyco up 3.1 | aDG glyco conf inactive
NC(CCc1ccccc1)c1csc(Nc2ccc(C(=O)c3ccccc3)cc2)n1 (stereo not given)	aDG glyco up 8.0 (no result: ZTA counter, NCF1 inh, EBNA-1 inh) | aDG glyco conf inactive
CC(=O)CC[C@H]1CC[C@]2(CCCN(C(=O)c3ccc4ccccc4n3)C2)O1	none (no result: PG9 binder, aDG glyco up, ZTA counter, NCF1 inh, EBNA-1 inh)
COc1cccc(-c2nc(C(N)=O)c3[nH]c(=O)n(-c4ccccc4)c3n2)c1OC	none
O=C(NCC[C@@H]1CC[C@@H](NS(=O)(=O)c2ccccc2)[C@@H](CO)O1)c1cc(Cl)cc(Cl)c1	aDG glyco up 7.7 (no result: ZTA counter, NCF1 inh, EBNA-1 inh) | aDG glyco conf inactive
Cn1cc(-c2ccccc2C(N)=O)c(=O)c2cc(Cl)ccc21	none
COCCCNc1nc2c(c(=O)[nH]c(=O)n2C)n1CC(O)COc1ccccc1 (stereo not given)	aDG glyco up 11 | aDG glyco conf inactive
Cc1ccc(-n2c(SCC(=O)N/N=C/C=C\c3ccccc3[N+](=O)[O-])nnc2-c2ccccc2)cc1	none (no result: PG9 binder, aDG glyco up, ZTA counter, NCF1 inh, EBNA-1 inh)
COC(=O)[C@]12C[C@H](CC(=O)NCc3cccc(C(F)(F)F)c3)C(=O)N(CCC3=CCCCC3)C1=C[C@H](C1CCCC1)O[C@@H]2C	none (no result: PG9 binder, aDG glyco up, ZTA counter, NCF1 inh, EBNA-1 inh)
O=C(CSc1ncn(-c2ccccc2)n1)Nc1nc(-c2ccccc2)cs1	none
COC(=O)C1CCN(C(=O)COC(=O)c2cc(-c3ccccc3)nc3ccc(OC)cc23)CC1	aDG glyco up 6.7 (no result: PG9 binder, NCF1 inh, EBNA-1 inh, NR1D1 modulator) | aDG glyco conf inactive
CCNC(=O)N(CC)C[C@H]1N[C@@](C)(C(=O)OC)[C@H]2C(=O)N(Cc3ccccc3)C(=O)[C@@H]12	aDG glyco up 7.1 (no result: ZTA counter, NCF1 inh, EBNA-1 inh) | aDG glyco conf inactive
Cc1ccc(C)c(N2CCN(C(=O)CCCN3C(=S)NC(C)(C)CC3C)CC2)c1 (stereo not given)	aDG glyco up 7.9 | aDG glyco conf inactive
COc1ccc(NC2c3ccccc3C(=O)N2c2cccnc2)cc1 (stereo not given)	none
CC(C)Oc1ccc(S(=O)(=O)N2CCCCCC2)c2ccccc12	none (no result: PG9 binder, aDG glyco up, ZTA counter, NCF1 inh, EBNA-1 inh)
COc1ccccc1/C=N/NC(=O)C(NC(=O)c1ccccc1)=C(C)C	aDG glyco up 32 | aDG glyco conf inactive
COc1ccc2c(c1)CCCN2C(=O)C1CCCN(S(=O)(=O)c2cccc3cccnc23)C1 (stereo not given)	none (no result: PG9 binder, aDG glyco up, ZTA counter, NCF1 inh, EBNA-1 inh)
O=C(c1cc(Cl)cc(Cl)c1)N1CC[C@H]2[C@H](CCCN2Cc2cc(F)cc(F)c2)C1	none (no result: PG9 binder, aDG glyco up, ZTA counter, NCF1 inh, EBNA-1 inh)
Cc1cc(OCc2nc(-c3cccs3)no2)cc(C)c1Cl	aDG glyco up 7.7 | aDG glyco conf inactive
COc1ccc(NC(=O)C2Cc3cccc(OC)c3O/C2=N\O)cc1 (stereo not given)	none (no result: NCF1 inh)
Cc1ccc(NC(=O)Cc2nn(C)c(=O)c3ccccc23)cc1F	aDG glyco up 10 | aDG glyco conf inactive
C[C@@H]1ON(C)[C@H]2C[C@H]3c4[nH]c5c(-c6ccc7c(c6)OCO7)cccc5c4CCN3C[C@@H]12	none (no result: PG9 binder, aDG glyco up, ZTA counter, NCF1 inh, EBNA-1 inh)
CCOc1ccc(C(=O)Nc2nc3ccccc3[nH]2)cc1OCC	aDG glyco up 7.9 | aDG glyco conf inactive
Cc1ccccc1-c1cccc([C@@H]2C[C@H]3[C@H](CON3C)CN2S(=O)(=O)c2ccccc2C)c1	aDG glyco up 6.0 (no result: ZTA counter, NCF1 inh, EBNA-1 inh) | aDG glyco conf inactive
COC(=O)C1CN(Cc2cn(Cc3ccc(F)cc3)nn2)CCS(=O)(=O)N1Cc1ccc(F)cc1 (stereo not given)	none (no result: PG9 binder, aDG glyco up, ZTA counter, NCF1 inh, EBNA-1 inh)
NC(=O)c1cc(N)ccc1N1CCCCC1	none
COc1ccccc1C(=O)n1ccc2ccc(-c3ccc4ccn(Cc5ccc(C#N)cc5)c4c3)cc21	none (no result: PG9 binder, aDG glyco up, ZTA counter, NCF1 inh, EBNA-1 inh)
CC(=O)[C@@]1(O)CCC2C3C=C(Cl)C4=CC(=O)[C@@H]5C[C@H]5[C@]4(C)C3CC[C@@]21C (stereo not given in full)	none (no result: PG9 binder, aDG glyco up, ZTA counter, NCF1 inh, EBNA-1 inh)
Cc1cc2ncc(S(=O)(=O)c3ccccc3)c(N)n2n1	aDG glyco up 6.3 | aDG glyco conf inactive
CCOC(=O)c1sc2nc(CSc3ccccc3)nc(NCCN(C)C)c2c1C	aDG glyco up 8.4 | aDG glyco conf inactive
CC(C)(C)c1ccc(OCCCNC2CCCC2)cc1	aDG glyco up 6.7 | aDG glyco conf inactive
CCOC(=O)N1CCC(N2C(=O)c3ccc(C(=O)Nc4ccc(F)cc4F)cc3C2=O)CC1	aDG glyco up 8.8 | aDG glyco conf inactive
Cc1cccc(NC(=O)c2ccc([N+](=O)[O-])s2)c1C	aDG glyco up 10 | aDG glyco conf inactive
COc1ccc(NC(=O)C2Cc3ccccc3O/C2=N\O)cc1 (stereo not given)	aDG glyco up 5.9 (no result: ZTA counter, NCF1 inh, EBNA-1 inh) | aDG glyco conf inactive
CCCCOP(=O)(OCCCC)C1(NS(=O)(=O)c2ccccc2)C=CC(=O)c2ccccc21 (stereo not given)	aDG glyco up 5.9 | aDG glyco conf inactive
CCC(C)C(=O)O[C@H]1C[C@H](O)C=C2C=C[C@H](C)[C@H](CC[C@@H](O)C[C@@H](O)CC(=O)O)C21 (stereo not given in full)	none (no result: PG9 binder, aDG glyco up, ZTA counter, NCF1 inh, EBNA-1 inh)
O=C(Cc1cccs1)N/N=C\c1ccc([N+](=O)[O-])s1	aDG glyco up 13 | aDG glyco conf 3.9
O=C(Nc1ccc(C(O)(C(F)(F)F)C(F)(F)F)cc1)c1ccc(F)cc1F	none (no result: PG9 binder, aDG glyco up, ZTA counter, NCF1 inh, EBNA-1 inh)
Cn1nc(CC(=O)Nc2ccc3c(c2)OCCO3)c2ccccc2c1=O	none
COc1cc(-c2nnc(COc3ccc(Cl)cc3C)o2)cc(OC)c1OC	aDG glyco up 6.8 | aDG glyco conf inactive
CC(C)OCCCN(C)C1CCN(S(=O)(=O)c2csc(C(N)=O)c2)CC1	none (no result: NCF1 inh)
CCOC(=O)C1CCCN(C2=NC(=O)/C(=C/c3ccc(OC)cc3)S2)C1 (stereo not given)	none (no result: NCF1 inh)
